Experimental findings from publication doi:10.1101/2024.03.05.583629 are described below.

The assay deals with pT7_6His-AlfaTag-HOXD13 (human, UniProt P35453 263-343). Nature of the assay: PADIT-seq. The conditions noted are these: dsDNA, one strand shown.
Sequence of pT7_6His-AlfaTag-HOXD13 (P35453 263-343): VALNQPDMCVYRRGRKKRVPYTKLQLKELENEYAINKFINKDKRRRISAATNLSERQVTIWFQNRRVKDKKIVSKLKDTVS
For the sequence “CTCGAGGATATCAAGATCTGGCCTCGGCCTAATAAAAGGAACCTCTAGCTAGCCGACTCACTATAGGGATAATCGCCCTGAGCAAAGACC”, the binding signal was found to be 3.06 ± 0.0911 log2FC.
The result for “CTCGAGGATATCAAGATCTGGCCTCGGCAGTCTAAAAGGAACCTCTAGCTAGCCGACTCACTATAGGGATAATCGCCCTGAGCAAAGACC” reads -0.665 ± 0.0999 log2FC.
“CTCGAGGATATCAAGATCTGGCCTCGGCCAACTAAAAGGAACCTCTAGCTAGCCGACTCACTATAGGGATAATCGCCCTGAGCAAAGACC”: the binding signal stood at 0.0444 ± 0.126 log2FC.
The result for “CTCGAGGATATCAAGATCTGGCCTCGGCTTTTTAAGAGGAACCTCTAGCTAGCCGACTCACTATAGGGATAATCGCCCTGAGCAAAGACC” reads 2.84 ± 0.0822 log2FC; that for “CTCGAGGATATCAAGATCTGGCCTCGGCCGCCCATAGGGAACCTCTAGCTAGCCGACTCACTATAGGGATAATCGCCCTGAGCAAAGACC”, -0.685 ± 0.116 log2FC; that for “CTCGAGGATATCAAGATCTGGCCTCGGCTAGCCACGCGGAACCTCTAGCTAGCCGACTCACTATAGGGATAATCGCCCTGAGCAAAGACC”, -1.07 ± 0.127 log2FC.
In the case of “CTCGAGGATATCAAGATCTGGCCTCGGCTTTTTACTCGGAACCTCTAGCTAGCCGACTCACTATAGGGATAATCGCCCTGAGCAAAGACC” it was 0.725 ± 0.0977 log2FC; in that of “CTCGAGGATATCAAGATCTGGCCTCGGCTTTTTATCTGGAACCTCTAGCTAGCCGACTCACTATAGGGATAATCGCCCTGAGCAAAGACC”, 0.754 ± 0.104 log2FC.
For the sequence “CTCGAGGATATCAAGATCTGGCCTCGGCTTAATAAAAGGAACCTCTAGCTAGCCGACTCACTATAGGGATAATCGCCCTGAGCAAAGACC”, the binding signal stood at 2.67 ± 0.0794 log2FC.
The result for “CTCGAGGATATCAAGATCTGGCCTCGGCGTTTTAAAAGGAACCTCTAGCTAGCCGACTCACTATAGGGATAATCGCCCTGAGCAAAGACC” reads 2.44 ± 0.0598 log2FC.
